Assay outcomes deposited in PubChem by National Center for Advancing Translational Sciences (NCATS).
GLS inhibitor: glutaminase GLS (human) inhibition. GLS enzymatic activity, qHTS titration. Potency, µM (highest dose often 45.5 µM), hits mostly inhibitors. 0.21% of 410,000 active
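hKGA; 45 mM KH2PO4 pH 8.2 + 0.02% Tween-20; cpd via pin tool; 1 mM Gln soln; GluOx/HRP/Amplex Red; RT 30 min; fluor. t0 & final.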
TrxR1 substrate: rat thioredoxin reductase 1 substrate activity; AID 588456; purified TrxR1 substrate turnover, NADPH consumption readout; 0.01% of 390,000 active; O89049; Potency, µM (doses to about 114 µM); also: nearly all actives have a fitted effect of over 50% in size
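Rat TrxR1, dispensed at 90 nM, was prereduced with 400 uM NADPH (final) for 5 min at ~22 deg C, then incubated with compound 15 min before 400 uM selenite. A first-read NADPH fluorescence drop versus no-compound background flagged substrates.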
IDH1 R132H inh: human IDH1 R132H inhibition; O75874; IDH1-R132H enzyme, NADPH consumption, diaphorase/resazurin fluorescence; Potency, µM (top dose mostly 76.6 µM), usual class: inhibitors; 0.093% of 390,000 active; AID 602179; also: nearly all actives have a fitted effect of over 65% in size
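IDH1-R132H (0.5 ug/mL) preincubated 30 min with compound, then NADPH (0.016 mM) and alpha-KG (2 mM) added; 80 min at RT, pH 7.5. Remaining NADPH coupled via diaphorase/resazurin to fluorescence (540/590 nm); concentration-response curves normalized to no-enzyme control.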
TrxR1 inh: inhibitors of rat thioredoxin reductase 1 | recombinant rTrxR1, NADPH fluorescence consumption, selenite substrate | O89049 | Potency, µM (highest dose often 114 µM), actives largely listed as inhibitors | 1% of 390,000 active | AID 588453; also: nearly all actives have a fitted effect of over 65% in size
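Rat TrxR1 (90 nM in the dispensed reagent) was pre-reduced with 400 uM NADPH for 5 min at room temperature, then incubated with compound for 15 min. After 400 uM selenite was added, NADPH fluorescence (Ex 340/Em 450 nm) was followed for 8 min.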
PKM2 activator: increases activity of human pyruvate kinase M2. Potency, µM (titrated, usually from 57.5 µM), usual class: activators. 0.34% of 260,000 active. P14618. purified PKM2, Kinase-Glo ATP luminescence, activation; response scale: 0% is enzyme alone, no compound; also: nearly all actives have a fitted effect of over 55% in size
Target sequence (P14618 whole entry, looked up): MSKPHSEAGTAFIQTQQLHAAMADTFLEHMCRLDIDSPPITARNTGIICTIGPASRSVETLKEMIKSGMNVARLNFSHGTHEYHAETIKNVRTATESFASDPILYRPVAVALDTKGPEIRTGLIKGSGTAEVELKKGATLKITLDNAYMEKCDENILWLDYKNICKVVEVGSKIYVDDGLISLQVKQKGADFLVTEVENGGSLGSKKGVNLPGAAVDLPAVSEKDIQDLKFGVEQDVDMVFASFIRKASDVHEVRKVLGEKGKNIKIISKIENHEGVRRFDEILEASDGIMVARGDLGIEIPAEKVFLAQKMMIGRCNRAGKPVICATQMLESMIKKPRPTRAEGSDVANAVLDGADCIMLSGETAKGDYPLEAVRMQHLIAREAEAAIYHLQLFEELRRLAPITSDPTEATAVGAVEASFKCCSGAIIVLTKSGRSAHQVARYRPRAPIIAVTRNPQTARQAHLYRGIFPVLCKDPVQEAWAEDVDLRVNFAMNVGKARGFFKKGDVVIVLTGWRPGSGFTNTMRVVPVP
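hPK-M2, >95% pure; 0.1 mM ADP / 0.5 mM PEP final; imidazole pH7.2 buffer w/ 7 mM MgCl2, 50 mM KCl; 1 h RT; Kinase-Glo lum. Intermediate enzyme activity for dual inhibitor/activator qHTS.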
LDHA inh: LDHA (human) enzyme inhibition. 0.15% of 480,000 active. activity change, % (values are at about 110 or 230 µM). P00338. purified LDHA, NADH/diaphorase-resazurin fluorescence; active compounds read low. AID 1347041; in the data active = activity change below about -30%; inconclusive = mostly about -25% to -30%
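Human LDH5 (2 nM) was incubated with 0.06 mM NADH and 0.2 mM pyruvate for 5 min at room temperature in Tris pH 7.4. Remaining NADH was coupled through diaphorase/resazurin, and resorufin fluorescence was read at 0 and 20 min.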
Numbers stand for hits; - = inactive; ? = inconclusive; . = not tested or not shown; ! = not confirmed by another sample; [ ] = remark or other dose. Most compounds without a hit are left out; they make up all but 1.4% or so of the library. Unless noted, calls follow the shape of the dose curve; as a rule, active = well fitted curve in the direction sought with a large enough effect; inconclusive = small, poorly fitted or top-dose-only effect, or another doubt; inactive = no such curve, though single readings can be large; an effect the other way counts as inactive or inconclusive.

SMILES | GLS inhibitor | TrxR1 substrate | IDH1 R132H inh | TrxR1 inh | PKM2 activator | LDHA inh
C[n+]1cnn2c1SCC1(COC1)C2 | - | - | - | - | - | -58
CCc1nnc(NC(=O)c2nc(S(=O)(=O)Cc3ccccc3)ncc2Cl)s1 | - | - | - | 44.7µM | . | -
Cc1cccc(Nc2nnc(SC(C)C#N)s2)c1C (stereo not given) | . | . | . | . | . | -
CCOC(=O)c1sc2nc(C3CC3)cc(-c3ccc(OC)cc3)c2c1N | - | - | - | 50.1µM | - | -
COc1cccc(C2C(C(=O)c3cc4ccccc4o3)=C(O)C(=O)N2CCN2CCOCC2)c1 (stereo not given) | - | - | - | ? | - | -
Cc1ccc(C(=O)C(C)Oc2ccc(C#N)cc2)cc1C (stereo not given) | . | . | . | . | . | -
c1cc(N2CCCCC2)nc(N2CCCCC2)n1 | - | - | - | - | . | -
CC(C)CCCC(C)NC(=O)C1CCN(c2ncnc3nc[nH]c23)CC1 (stereo not given) | . | . | . | . | . | -
Cc1cc(C)c2c(=O)n(CC(=O)N3CCC(Cc4ccccc4)CC3)sc2n1 | . | . | . | . | 1.6µM | .
CC(=O)Nc1cccc(C(=O)OCC(=O)NC2CCCCCCC2)c1 | - | - | - | - | . | -
CCOc1ccc(/C=C2\CCC(C3CCCC3)C2=O)cc1 (stereo not given) | - | - | - | - | . | -
COc1cccc(-c2n[nH]c(=S)n2Cc2ccco2)c1 | - | - | - | 40µM | - | -
O=C(O)/C=C/C(=O)Nc1ccc(Oc2ncnc3cc(Cl)ccc23)nc1 | - | - | - | 56µM | - | -
O=C(Cc1ccccc1Cl)NNC(=O)C1CCCCC1 | . | . | . | . | . | -
COc1cc(C(=O)NCc2cc(C)nc3ccccc23)cc(OC)c1OC | - | - | - | - | - | -
CCCCS(=O)(=O)c1oc(-c2cccs2)nc1S(=O)(=O)c1ccc(F)cc1 | - | - | - | 0.71µM | . | -
COc1ccc(C(=O)CC(=O)c2ccccc2)cc1 | - | - | - | -[11.4 µM] | . | -
COc1ccc(C2(C(=O)c3ccccc3)C(=O)c3ccccc3C2=O)cc1 | - | - | - | 2.24µM | - | -
COc1cccc2cc(C(=O)C3=C(O)C(=O)N(CCN4CCOCC4)C3c3ccc(C)o3)oc12 (stereo not given) | - | - | - | 79.4µM | -[0.46 µM] | -
O=C1Nc2ccccc2C12OC1CCCCC1O2 (stereo not given) | - | - | - | - | - | -
COc1ccc(NC(=O)c2cccc([N+](=O)[O-])c2)cc1 | - | - | - | - | - | -
CN(C)c1ccc(C=c2c3ccccc3n3c2cc(-c2ccccc2)[n+]3C)cc1 | - | -[11.4 µM] | - | -[11.4 µM] | . | -
O=C(O)CC1=C(O)C(=O)N(c2ccccc2)C1c1ccccc1 (stereo not given) | - | - | - | 45µM | - | -
CN1C(=O)/C(=C/c2cn(CC(=O)NCc3ccco3)c3ccccc23)NC1=S | . | . | . | . | 7.94µM | .
O=C1c2ccccc2NC(c2ccco2)N1O (stereo not given) | - | - | - | 39.8µM | - | -
SMILES | GLS inhibitor | TrxR1 substrate | IDH1 R132H inh | TrxR1 inh | PKM2 activator | LDHA inh
Cc1ccccc1CNC(=O)c1c(C)oc2c1C1=NCCN1C=N2 | 4µM | - | - | - | . | -
CN(C)c1nc2ccccc2c(N)c1-c1ccccc1 | - | - | - | - | - | -38.3
COc1ccc(Cc2cnc(NC(=O)c3cc(=O)c4cc(C)ccc4o3)s2)cc1 | . | . | . | . | . | -
Cc1nn(C)c(C)c1CNCc1cccnc1N1CCOCC1 | . | . | . | . | . | -38
C(=N\Nc1nc2ccccc2[nH]1)/c1c[nH]c2ccccc12 | 13µM | - | - | - | - | -
O=C(Cn1c(SCC(=O)Nc2ccc(F)cc2)nc2ccccc21)NCc1ccccc1Cl | - | - | - | - | . | -32.4
CCOC(=O)c1cccc(NS(=O)(=O)c2cc(-c3nn(C)c(=O)c4c3CCCC4)ccc2CC)c1 | . | . | . | . | . | -
c1ccc(C2=Nc3ccccc3N=C(c3ccccc3)c3ccccc32)cc1 | . | . | . | . | . | -
O=S(=O)(c1cnc(Cl)c(Cl)c1)N1CCc2ccccc21 | - | - | - | - | 3.55µM | -
O=c1cc(O)c2ccc(O)cc2o1 | - | - | - | - | - | -
COc1ccc2cnn(CC(=O)Nc3ccc(F)cc3F)c(=O)c2c1OC | . | . | . | . | . | -
COC(=O)c1ccccc1OCCCCN1CC(C)OC(C)C1 (stereo not given) | - | - | - | - | - | -31
CC1CCN(C(=O)COC(=O)/C=C/c2ccco2)CC1 | - | - | - | 8.91µM | . | -
CCCC(=O)NCC1CC2c3ccccc3C1c1ccccc12 (stereo not given) | . | . | . | . | . | -
O/N=C/C(Cl)=C(Sc1ccc(Cl)cc1)Sc1ccc(Cl)cc1 | . | . | . | . | . | -
CC(=O)N=c1sc2nc3ccccc3nc2n1N(C(C)=O)C(C)=O | - | - | - | 39.8µM | - | -
COc1ccc(NC(=S)NC(NC(=O)c2ccccc2Cl)C(Cl)(Cl)Cl)c([N+](=O)[O-])c1 (stereo not given) | - | - | - | - | - | -
Cc1ccc(C2CC(c3cccs3)=NN2C(=O)CCl)cc1 (stereo not given) | - | - | - | 13µM | . | -
CCN1CCOC(=O)C1CC(=O)Nc1cc(Cl)ccc1C (stereo not given) | - | - | - | 11µM | . | -
Cc1ccc(N(CC(O)CN2CCCCC2)S(=O)(=O)c2ccc3ccccc3c2)cc1 (stereo not given) | . | . | . | . | . | -
CCOC(=S)SCc1cn2ccc(C)cc2n1 | - | - | - | - | 7.9µM | -
C=Cc1c(C)c2cc3[nH]c(cc4nc(cc5nc(cc1[nH]2)C(C)=C5CCC(=O)O)C(CCC(=O)O)=C4C)c(C)c3C=C | ? | - | ? | 5.3µM! | . | -
CC(=O)c1cc2c(cc1NC(=O)Cn1c(Nc3cccc(F)c3)nc(C)cc1=O)OCO2 | . | . | . | . | . | -
O=C(/C=C/c1ccco1)NCC(=O)N/N=C/c1ccccc1[N+](=O)[O-] | - | - | - | 44.7µM | - | -
COc1ccc(OC)c(/C=N/NC(=O)c2cc(-c3ccc(C)o3)nc3ccccc23)c1 | - | - | - | 79µM | 7.9µM | -
SMILES | GLS inhibitor | TrxR1 substrate | IDH1 R132H inh | TrxR1 inh | PKM2 activator | LDHA inh
Cc1cc(NC(=O)C(C)Sc2nccn2-c2ccc(Cl)cc2)no1 (stereo not given) | . | . | . | . | . | -
CC(C)NC(=O)NC(=O)C(C)Nc1ccc(F)cc1 (stereo not given) | . | . | . | . | . | -
CC(=O)Nc1cccc(C(=O)NC2(c3ccc(F)cc3)CCC2)c1 | . | . | . | . | . | -
CCOC(=O)C1CCN(c2nc(N)c3c(N)nc(SCC(=O)O)cc3c2C#N)CC1 | ? | - | - | - | 10µM | -
Cn1c(=O)c2c(nc(NCc3ccco3)n2Cc2ccccc2Br)n(C)c1=O | . | . | . | . | . | -
CC1=NN(c2ccccc2)C(=O)/C1=C\C=C1/N(C)c2ccccc2C1(C)C | - | - | - | - | - | -
CCn1c(=O)c(=O)n(CC)c2cc(S(=O)(=O)Nc3ccc(C)cc3)ccc21 | - | - | - | - | 10µM | -
